Assay [1] can be described thus: qHTS assay to identify aromatase inhibitors - cell viability counter screen (AID 743084).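 Also: cells stimulated with testosterone during compound exposure; nearly all actives have a fitted effect of over 55% in size.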 Also: potency is read from the fitted curve at half-maximal effect.
The target in assay [2] is Aryl hydrocarbon receptor (Homo sapiens) (UniProt P35869). The assay is described as follows: qHTS assay to identify small molecule that activate the aryl hydrocarbon receptor (AhR) signaling pathway (AID 743085). Also: nearly all actives have a fitted effect of over 15% in size. Also: potency is read from the fitted curve at half-maximal effect.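 As to activation: HG2L7.5c1 human HepG2 liver cells with stably integrated DRE-driven firefly reporter; series mostly up to about 70 µM.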 The essentials:
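Reporter assay in engineered HepG2 line HG2L7.5c1, whose plasmid carries twenty dioxin responsive elements upstream of firefly luciferase. Treatment lasted 24 h at 37C; ONE-Glo luminescence gauged induction.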
(In general: qHTS replaces the single test concentration by a dilution series.)

The nature of assay [3]: qHTS assay to identify small molecule that activate the aryl hydrocarbon receptor (AhR) signaling pathway - cell viability counter screen (AID 743086). Also: nearly all actives have a fitted effect of over 45% in size. Also: potency is read from the fitted curve at half-maximal effect. The essentials: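 HepG2-AhR-luc (HG2L7.5c1) cells, 4000/well, treated 24 h at 37 C with compound; viability measured as CellTiter-Fluor fluorescence after 30 min in the same wells as the luciferase read.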
The target in assay [4] is Nuclear receptor subfamily 1 group I member 2 (Homo sapiens) (UniProt O75469). Nature of the assay: CYP3A4 induction through human pregnane X receptor (PXR) by small molecules, qHTS assay (AID 1346984). Also: nearly all actives have a fitted effect of over 40% in size. Also: potency is read from the fitted curve at half-maximal effect. In a few lines:
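Readings come from a luciferase reporter: DPX-2 cells, which are HepG2 cotransfected with PXR and a CYP3A4-promoter construct, were exposed to test compounds for 24 h at 37C before One-Glo detection.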

Assay [5] shares this target. Nature of the assay: Human pregnane X receptor (PXR) activation by small molecules, qHTS assay (AID 1346985). Also: nearly all actives have a fitted effect of over 40% in size. Also: potency is read from the fitted curve at half-maximal effect. The essentials: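 DPX-2 cells (HepG2 co-transfected with a PXR response element and a CYP3A4-promoter luciferase construct) were seeded at 2,000 per well, rested 5 hr at 37C, then exposed to DMSO-dissolved compounds for 24 hr. Activation was read as luciferase luminescence.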

The target of assay [6] is Peroxisome proliferator-activated receptor gamma (Homo sapiens) (UniProt P37231). The assay is described as follows: qHTS assay to identify small molecule agonists of the peroxisome proliferator-activated receptor gamma (PPARg) signaling pathway (AID 743094; active = well fitted activation curve with a large enough effect in the signal ratio in the repeat runs, not every such curve was filed as active; the % refers to the signal ratio). The essentials:
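Compounds dissolved in DMSO were added to PPARg UAS-bla HEK293H cells for 17 h at 37C, and reporter expression was quantified by fluorescence intensity after 1 h with LiveBLAzer B/G FRET substrate.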

Assay [7] addresses Nuclear receptor subfamily 1 group I member 2 (Rattus norvegicus) (UniProt Q9R1A7). Nature of the assay: Rat pregnane X receptor (rPXR) activation by small molecules, qHTS assay (AID 1346983). Also: nearly all actives have a fitted effect of over 20% in size. Also: potency is read from the fitted curve at half-maximal effect. To be noted: rPXR luciferase reporter cells, One-Glo luminescence, 24 h; max activation: active compounds read high. In a few lines:
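Cell-based rPXR activation assay: rPXR cells, 2,000 per well, rested 5hr at 37 C, then exposed to compounds in DMSO for 24 hr at 37 C. Luciferase activity read by One-Glo luminescence after 30 min at room temperature.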

For 29 compounds, Potency and max activation results are on record in PubChem BioAssay (Tox21).

Molecules are shown by their SMILES. Inconclusive results are not listed. Unmarked numbers belong to inactive results. Active and inactive are the calls of the source. Unless noted, calls follow the shape of the dose curve; as a rule, active = well fitted curve in the direction sought with a large enough effect in the repeat runs; inconclusive = weak or mixed curves; inactive = no such curve, though single readings can be large; an effect the other way counts as inactive or inconclusive.
% is scaled to controls: 0 for no effect and ±100 for the full control effect.

Sequence of Aryl hydrocarbon receptor (Homo sapiens) (P35869 whole entry, looked up): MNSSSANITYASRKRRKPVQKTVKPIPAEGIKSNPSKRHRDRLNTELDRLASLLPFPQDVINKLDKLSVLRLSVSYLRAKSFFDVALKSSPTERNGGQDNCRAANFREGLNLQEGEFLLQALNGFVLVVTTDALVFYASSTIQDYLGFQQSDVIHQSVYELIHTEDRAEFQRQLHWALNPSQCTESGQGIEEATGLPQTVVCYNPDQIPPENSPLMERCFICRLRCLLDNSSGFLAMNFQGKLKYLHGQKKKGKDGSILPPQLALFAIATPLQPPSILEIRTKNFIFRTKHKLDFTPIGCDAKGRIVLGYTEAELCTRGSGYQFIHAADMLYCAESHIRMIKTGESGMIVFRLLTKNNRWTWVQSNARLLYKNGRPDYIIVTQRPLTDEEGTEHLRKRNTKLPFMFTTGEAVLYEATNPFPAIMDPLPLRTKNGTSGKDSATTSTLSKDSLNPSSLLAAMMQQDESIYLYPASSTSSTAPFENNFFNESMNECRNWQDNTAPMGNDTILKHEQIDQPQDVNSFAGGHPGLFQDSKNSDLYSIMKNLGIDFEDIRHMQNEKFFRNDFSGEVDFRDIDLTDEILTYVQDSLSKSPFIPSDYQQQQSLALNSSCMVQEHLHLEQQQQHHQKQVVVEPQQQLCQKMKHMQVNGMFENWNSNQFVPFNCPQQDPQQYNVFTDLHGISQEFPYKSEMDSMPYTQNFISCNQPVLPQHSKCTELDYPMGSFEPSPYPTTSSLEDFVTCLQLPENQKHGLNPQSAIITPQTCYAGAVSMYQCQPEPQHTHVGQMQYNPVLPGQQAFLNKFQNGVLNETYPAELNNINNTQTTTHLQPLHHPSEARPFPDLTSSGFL
Sequence of Peroxisome proliferator-activated receptor gamma (Homo sapiens) (P37231 whole entry, looked up): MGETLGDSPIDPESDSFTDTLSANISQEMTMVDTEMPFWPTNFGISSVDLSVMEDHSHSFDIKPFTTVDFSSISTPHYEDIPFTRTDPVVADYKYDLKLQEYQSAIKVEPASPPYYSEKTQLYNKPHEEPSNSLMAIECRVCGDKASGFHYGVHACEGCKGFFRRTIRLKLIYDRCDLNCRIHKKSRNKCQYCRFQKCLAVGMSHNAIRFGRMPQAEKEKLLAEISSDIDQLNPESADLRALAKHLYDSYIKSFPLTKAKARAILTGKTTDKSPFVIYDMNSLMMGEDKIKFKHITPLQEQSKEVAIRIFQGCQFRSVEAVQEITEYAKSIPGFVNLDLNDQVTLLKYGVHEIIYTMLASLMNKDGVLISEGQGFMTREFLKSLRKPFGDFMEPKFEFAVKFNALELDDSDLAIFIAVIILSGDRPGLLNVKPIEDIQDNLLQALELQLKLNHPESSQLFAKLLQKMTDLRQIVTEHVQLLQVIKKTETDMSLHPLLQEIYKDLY
Sequence of Nuclear receptor subfamily 1 group I member 2 (Rattus norvegicus) (Q9R1A7 whole entry, looked up): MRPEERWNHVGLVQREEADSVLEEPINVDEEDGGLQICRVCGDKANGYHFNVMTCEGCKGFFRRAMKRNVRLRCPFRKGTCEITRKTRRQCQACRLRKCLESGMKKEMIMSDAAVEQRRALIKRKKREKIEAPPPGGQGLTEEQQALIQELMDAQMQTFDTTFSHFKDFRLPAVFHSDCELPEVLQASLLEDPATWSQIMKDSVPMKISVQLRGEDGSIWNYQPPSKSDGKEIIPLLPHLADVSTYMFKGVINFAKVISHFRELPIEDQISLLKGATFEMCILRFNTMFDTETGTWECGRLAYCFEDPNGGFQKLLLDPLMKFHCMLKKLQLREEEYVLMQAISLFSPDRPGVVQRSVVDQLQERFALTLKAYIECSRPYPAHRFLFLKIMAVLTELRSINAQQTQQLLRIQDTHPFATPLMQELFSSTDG

For the compound `C=C[C@]1(C)C[C@@H](OC(=O)CSC(C)(C)CNC(=O)[C@H](N)C(C)C)[C@]2(C)[C@H](C)CC[C@]3(CCC(=O)[C@H]32)[C@@H](C)[C@@H]1O`, the Potency is 2.98 µM (active) in assay [1], 3.76 µM (active) in assay [3] and 8.91 µM (active) in assay [5]. Moreover, the Potency entry in assay [2] and in assay [4] was “inactive” in each case.
`CCC(=O)OCC(=O)[C@@]1(OC(=O)CC)[C@H](C)C[C@H]2[C@@H]3CCC4=CC(=O)C=C[C@]4(C)[C@@]3(F)[C@@H](O)C[C@@]21C`: the Potency result in assay [1], in assay [2], in assay [3] and in assay [6] was “inactive” each time.
Turning to `CCCCCCCCCCCCCCCCCCCCCC(=O)Nc1ccn([C@@H]2O[C@H](CO)[C@@H](O)[C@@H]2O)c(=O)n1`, the Potency result in assay [1], in assay [3], in assay [6], in assay [4] and in assay [5] was “inactive” throughout. Besides, the max activation in assay [7] was -4.2%.
With `CC(=O)[C@@]1(O)CC[C@H]2[C@@H]3C=C(Cl)C4=CC(=O)CC[C@]4(C)[C@H]3CC[C@@]21C`, the Potency result in assay [1], in assay [2] and in assay [3] was “inactive” throughout.
Take `N#Cc1ccc2c(c1)N(CCCN1CCC(O)CC1)c1ccccc1S2`: the Potency entry in assay [1], in assay [2] and in assay [6] was “inactive” each time. In addition, in assay [7], the max activation was -1.43%.
Regarding `O=C(OCCO)c1ccccc1O`, the Potency entry in assay [1], in assay [2], in assay [3] and in assay [6] was “inactive” each time.
For the compound `C=C1C(=C/C=C2\CCC[C@]3(C)[C@@H]([C@H](C)CCCC(C)(C)O)CC[C@@H]23)C[C@@H](O)C[C@@H]1O`, the Potency result in assay [1], in assay [3] and in assay [4] was “inactive” in each case. Further, the max activation in assay [7] is 0.618%.
As to `CCOc1ccc(N=C(C)Nc2ccc(OCC)cc2)cc1`, the Potency entry in assay [1], in assay [2] and in assay [3] was “inactive” throughout.
`CC(CC(c1ccccc1)c1ccccc1)NC(C)(C)C` (configuration not stated): the Potency entry in assay [1], in assay [2], in assay [3] and in assay [6] was “inactive” each time.
Consider `O=C(O)c1c(Cl)c(Cl)c(Cl)c(Cl)c1-c1c2cc(I)c(=O)c(I)c-2oc2c(I)c(O)c(I)cc12`, for which the Potency in assay [1] and in assay [3] was 23.7 µM (active) each time. The Potency entry in assay [6] and in assay [5] was “inactive” in each case. Further, in assay [7], the max activation was -7.42%.
As to `CCCCC(=O)OCC(=O)[C@]1(O)Cc2c(O)c3c(c(O)c2[C@@H](O[C@H]2C[C@H](NC(=O)C(F)(F)F)[C@H](O)[C@H](C)O2)C1)C(=O)c1c(OC)cccc1C3=O`, the Potency entry in assay [2], in assay [4] and in assay [5] was “inactive” each time.
Turning to `C=C[C@]1(C)C[C@@H](OC(=O)CSCCN(CC)CC)[C@]2(C)[C@H](C)CC[C@]3(CCC(=O)[C@H]32)[C@@H](C)[C@@H]1O`, the Potency result in assay [2], in assay [6] and in assay [4] was “inactive” each time.
Turning to `CCN(CC)CCOc1ccc(-c2nc3cc(Cl)ccc3s2)cc1`, the Potency in assay [2] is 8.41 µM (active); in assay [7], 0.794 µM (active); in assay [4], 12.6 µM (active); in assay [5], 10 µM (active).
As to `CC(C)(C)C1(O)CCN2CC3c4ccccc4CCc4cccc(c43)C2C1` (configuration not stated), the Potency result in assay [2] and in assay [6] was “inactive” in each case. Further, the Potency in assay [5] was 14.1 µM (active).
On to `c1ccc2c(c1)Sc1ccccc1N2CCN1CCCC1`, for which the Potency result in assay [1] and in assay [6] was “inactive” throughout. The Potency is 10 µM (active) in assay [4] and 25.1 µM (active) in assay [5].
`CN1CCC(CN2c3ccccc3Sc3ccccc32)C1` (configuration not stated): the Potency result in assay [1] was “inactive”. Besides, the max activation in assay [7] was -2.87%. For the same compound, the Potency in assay [4] was 0.891 µM (active).
For `CCOC(=O)CN[C@@H](C(=O)N1CC[C@H]1C(=O)NCc1ccc(/C(N)=N/O)cc1)C1CCCCC1`, the Potency entry in assay [2] and in assay [6] was “inactive” throughout.
With `CN(C)CCCN1c2ccccc2C(C)(C)c2ccccc21`, the Potency result in assay [1] and in assay [2] was “inactive” throughout. The max activation in assay [7] is -1.25%. In addition, the Potency in assay [4] was 31.6 µM (active).
On to `O=C(CCCN1CCC(n2c(=S)[nH]c3ccccc32)CC1)c1ccc(F)cc1`, for which the Potency entry in assay [1] and in assay [3] was “inactive” each time. The Potency in assay [2] is 11.9 µM (active).
For the compound `CCc1ccc2c(c1)N(CC(C)CN(C)C)c1ccccc1S2` (configuration not stated), the Potency entry in assay [2] is “inactive”. Besides, the max activation in assay [7] was 1.61%. In addition, the Potency in assay [4] is 12.6 µM (active).
For `O=C(CCCN1CCC(C(=O)c2ccc(F)cc2)CC1)c1ccc(F)cc1`, the Potency entry in assay [1], in assay [2], in assay [3] and in assay [6] was “inactive” each time. In assay [7], the max activation is 4%. The Potency in assay [5] was 15.8 µM (active).
In the case of `COc1ccc(CNCC(O)COc2ccc3[nH]c(=O)ccc3c2)cc1OC` (configuration not stated), the Potency entry in assay [1], in assay [2], in assay [3] and in assay [6] was “inactive” in each case.
Turning to `Cc1ccc(C2(O)CCN(CCCC(=O)c3ccc(F)cc3)CC2)cc1`, the Potency result in assay [1] was “inactive”.
With `CN1CCCC(CN2c3ccccc3Sc3ccccc32)C1` (configuration not stated), the Potency result in assay [1], in assay [2], in assay [3] and in assay [6] was “inactive” throughout. In addition, in assay [7], the max activation is -5.65%. Moreover, the Potency in assay [4] was 25.1 µM (active).
Turning to `CCCC(=O)O[C@]1(C(=O)COC(=O)CC)[C@@H](C)C[C@H]2[C@@H]3CCC4=CC(=O)C=C[C@]4(C)[C@@]3(F)[C@@H](O)C[C@@]21C`, in assay [1], the Potency result was “inactive”.
As for `CCC(=O)OCC(=O)[C@@]1(OC(=O)CC)[C@@H](C)C[C@H]2[C@@H]3CCC4=CC(=O)C=C[C@]4(C)[C@@]3(F)[C@@H](O)C[C@@]21C`, the Potency entry in assay [1], in assay [2] and in assay [6] was “inactive” each time.
As to `CN1CCN(CCC=C2c3ccccc3Sc3ccc(S(=O)(=O)N(C)C)cc32)CC1`, the Potency in assay [1] was 29.8 µM (active). Moreover, in assay [2], the Potency entry is “inactive”.
For the compound `CNC(C)CCC=C(C)C` (configuration not stated), the Potency entry in assay [1], in assay [3], in assay [6], in assay [4] and in assay [5] was “inactive” each time. Besides, the max activation in assay [7] was 2.06%.
Consider `CC#CCC(C)[C@H](O)/C=C/[C@@H]1[C@H]2C/C(=C/CCCC(=O)O)C[C@H]2C[C@H]1O` (some centres not stated), for which the Potency result in assay [1], in assay [2], in assay [3] and in assay [6] was “inactive” in each case.
